JMJD2A Tudor inh: qHTS Assay for Inhibitors of JMJD2A-Tudor Domain | AID 504339, 2011 | 390,000 tested, 4.4% active | Potency, µM (titrated, usually from 114 µM), actives largely listed as inhibitors | AlphaScreen JMJD2A-Tudor / H3K4me3 peptide binding | Lysine-specific demethylase 4A (Homo sapiens), O75164; note: nearly all actives have a fitted effect of over 50% in size
G9a inh: qHTS Assay for Inhibitors of Histone Lysine Methyltransferase G9a. Histone-lysine N-methyltransferase EHMT2 (Homo sapiens), Q96KQ7. 350,000 tested, 8.8% active. Potency, µM (titrated, usually from 102 µM), usual class: inhibitors. G9a H3K9 monomethylation, AlphaScreen, 2 h. AID 504332, 2011; note: nearly all actives have a fitted effect of over 75% in size
Target sequence (Q96KQ7 913-1193 limits assumed): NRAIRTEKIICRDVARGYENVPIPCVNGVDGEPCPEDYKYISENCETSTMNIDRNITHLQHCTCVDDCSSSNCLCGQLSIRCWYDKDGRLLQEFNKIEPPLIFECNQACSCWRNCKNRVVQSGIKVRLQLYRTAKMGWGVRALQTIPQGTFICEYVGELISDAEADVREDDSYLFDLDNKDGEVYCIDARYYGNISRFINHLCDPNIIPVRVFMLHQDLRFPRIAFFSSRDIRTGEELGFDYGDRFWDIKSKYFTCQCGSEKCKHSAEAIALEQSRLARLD
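Using a bead-based AlphaScreen, monomethylated H3K9 product from 2 h room-temperature reactions (G9a 20 nM, peptide 500 nM, SAM 20 uM) was detected with 0.5 ug/mL rabbit anti-H3K9me1 antibody.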
HP1b chromo inh: HTS for Inhibitors of HP1-beta Chromodomain Interactions with Methylated Histone Tails; Chromobox protein homolog 1 (Homo sapiens), P83916; AlphaScreen HP1-beta / biotin-H3K9me3 peptide binding; Potency, µM (titrated, usually from 114 µM), usual class: inhibitors; 390,000 tested, 0.56% active; note: nearly all actives have a fitted effect of over 70% in size
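Compound inhibition of the preformed complex between 50 nM HP1-beta and 50 nM biotinylated H3K9me3 peptide was read by AlphaScreen. Buffer was PBS pH 7.4 with 0.01% Tween-20. Incubations ran 30 min at room temperature, with 10 ug/mL donor/acceptor beads.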
PLK1 PBD block: qHTS for Inhibitors of PLK1-PDB (polo-like kinase 1 - polo-box domain): Primary Screen. Serine/threonine-protein kinase PLK1 (Homo sapiens), P53350. Plk1 PBD binding of FITC phosphopeptide, fluorescence polarization. Potency, µM, hits mostly inhibitors. 360,000 tested, 2.8% active; note: series mostly up to about 57 µM; nearly all actives have a fitted effect of over 65% in size
PI5P4Ka inh: qHTS for Inhibitors of phosphatidylinositol 5-phosphate 4-kinase (PI5P4K); Phosphatidylinositol 5-phosphate 4-kinase type-2 alpha (Homo sapiens), P48426; PI5P4Kalpha enzyme, ADP-Glo luminescence, 60 min; hits give low values; max response, %; 330,000 tested, 1.2% active; active = max response of -50% or lower; inconclusive = between -30% and -50%; inactive = -30% or higher; note: value at the top dose of about 77 µM
Target sequence (P48426 whole entry, looked up): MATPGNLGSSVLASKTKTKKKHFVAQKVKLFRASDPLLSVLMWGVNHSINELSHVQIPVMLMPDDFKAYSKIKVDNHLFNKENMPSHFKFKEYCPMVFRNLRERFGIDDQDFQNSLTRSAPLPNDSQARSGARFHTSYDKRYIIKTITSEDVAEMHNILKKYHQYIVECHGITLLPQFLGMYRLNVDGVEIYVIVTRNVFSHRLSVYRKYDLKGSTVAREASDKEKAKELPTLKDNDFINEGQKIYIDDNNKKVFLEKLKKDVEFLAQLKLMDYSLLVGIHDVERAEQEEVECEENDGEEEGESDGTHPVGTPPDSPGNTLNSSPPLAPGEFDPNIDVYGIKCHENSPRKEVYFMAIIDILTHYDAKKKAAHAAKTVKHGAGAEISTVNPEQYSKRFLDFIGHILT
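ADP-Glo luminescence end-point after a 60 min room-temperature kinase reaction. PI5P4Kalpha and substrate in HEPES pH 7.4 buffer with EGTA, 0.1% CHAPS and 5% DMSO; ATP at 5 microM final.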
BAZ2B block: qHTS Assay for Inhibitors of BAZ2B; AlphaScreen BAZ2B-H3K14Ac peptide displacement; Potency, µM (series often up to 114 µM), usual class: inhibitors; AID 504333, 2011; Bromodomain adjacent to zinc finger domain protein 2B (Homo sapiens), Q9UIF8; 360,000 tested, 4.4% active; note: nearly all actives have a fitted effect of over 60% in size
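Inhibition is scored as reduced AlphaScreen emission. The BAZ2B/b-H3(5-23)K14Ac complex (50 nM each) in PBS pH 7.4, 0.01% Tween-20 meets compound (up to 110 uM) for 30 min at RT before bead addition.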
Of the large screens only hits and unclear results are named; the others gave an inactive call. In the library only some 12% were active in any assay of this set; here they are far more common. Unless noted, calls come from the whole dose curve; as a rule, active = well fitted curve in the direction sought with a large enough effect; inconclusive = small, poorly fitted or top-dose-only effect, or another doubt; inactive = no such curve, though single readings can be large; an effect the other way counts as inactive or inconclusive.

COc1ccc(C(=O)OCC(=O)c2ccc(CNC(C)=O)s2)cc1	G9a inh 10µM
CN(c1ccc(F)cc1)S(=O)(=O)c1ccc(Cl)c(C(=O)NCC(c2ccco2)N2CCCCC2)c1 (configuration not stated)	JMJD2A Tudor inh inconclusive, G9a inh 28.2µM, BAZ2B block 56.2µM
CN(C)CCCN(C(=O)c1ccc([N+](=O)[O-])o1)c1nc2cc3c(cc2s1)OCO3	G9a inh 56.2µM
O=C(/C=C/c1ccco1)Nc1cccnc1Cl	G9a inh 79µM
Cc1ccc(S(=O)(=O)N2CCCc3cc(NS(=O)(=O)c4ccc(F)cc4)ccc32)cc1	none (no result: PLK1 PBD block, PI5P4Ka inh)
CN(C)c1ccc(CNC(=O)CCCN2C(=O)CCn3nc(-c4cn(C)c5ccccc45)cc32)cc1	none (no result: PLK1 PBD block, PI5P4Ka inh)
O=C(CSc1nc2ccccc2c(=O)n1CC1CCCO1)NCC1CCCO1 (configuration not stated)	none
O=C(/C=C/c1ccc([N+](=O)[O-])cc1)NCc1ccccn1	none
O=C(/C=C/c1ccc([N+](=O)[O-])cc1)Nc1ncc([N+](=O)[O-])s1	G9a inh 50µM, BAZ2B block 35µM
CC1CCc2sc(NC(=S)NC(=O)c3ccccc3)c(C#N)c2C1 (configuration not stated)	G9a inh 35.5µM, PLK1 PBD block inconclusive, BAZ2B block inconclusive
C=CCn1c(SCc2ccc3c(c2)OCO3)nc2scc(-c3ccco3)c2c1=O	PI5P4Ka inh -62, BAZ2B block inconclusive
COc1ccc(S(=O)(=O)N2CCN(Cc3cccc(Cl)c3)CC2)cc1	none
O=C(NCc1ccccn1)Nc1ccc(Cl)cc1Cl	none (no result: G9a inh)
O=C(CCc1ccc(S(=O)(=O)N2CCOCC2)cc1)N/N=C/c1ccc(F)cc1F	none
O=C(c1cc2nc(-c3ccco3)cc(C(F)(F)F)n2n1)N1CCN(c2ccccc2)CC1	G9a inh 45µM, BAZ2B block inconclusive (no result: PI5P4Ka inh)
CSC1=C(C#N)C(=O)NC(c2ccccc2O)S1 (configuration not stated)	PLK1 PBD block 2.1µM, BAZ2B block inconclusive
CCOC(=O)C1=CCN(S(=O)(=O)c2ccccc2[N+](=O)[O-])C1c1ccc(C)cc1 (configuration not stated)	none (no result: JMJD2A Tudor inh, G9a inh, HP1b chromo inh, BAZ2B block)
NS(=O)(=O)c1ccc(NC(=O)CN2CCN(S(=O)(=O)c3cccs3)CC2)cc1	G9a inh 50µM
CN(Cc1ccccc1)C(=O)c1cc2ccccc2o1	none (no result: PI5P4Ka inh)
Cc1ccccc1CNC(=O)CN(c1ccccc1Cl)S(C)(=O)=O	none
COc1ccccc1NC(=O)C(OC(=O)CNC(=O)c1ccccc1)c1ccccc1 (configuration not stated)	none (no result: G9a inh, HP1b chromo inh, PLK1 PBD block, PI5P4Ka inh, BAZ2B block)
CCS(=O)c1scc(-c2ccc(Cl)cc2)c1C#N (configuration not stated)	G9a inh 50.1µM
Cc1ccc2oc(C(=O)N(Cc3ccc(N(C)C)cc3)C3CCS(=O)(=O)C3)c(C)c2c1 (configuration not stated)	JMJD2A Tudor inh 20µM, G9a inh 25µM, HP1b chromo inh inconclusive, BAZ2B block 11µM
COCCN(CCOC)Cc1cc(=O)oc2cc(C)c(Cl)cc12	none (no result: JMJD2A Tudor inh, G9a inh, HP1b chromo inh, BAZ2B block)
COc1ccccc1NC(=O)C(C)OC(=O)C(C)SCC(=O)Nc1ccc(C)cc1 (configuration not stated)	G9a inh 35µM
COc1ccc2nc(SCCN(C)C)[nH]c2c1	G9a inh inconclusive, HP1b chromo inh inconclusive, BAZ2B block 50µM
O=C(CCCN1C(=O)/C(=C\c2cccs2)SC1=S)Nc1cccc(C(=O)O)c1	JMJD2A Tudor inh inconclusive, G9a inh inconclusive
Cc1ccc(C)c(C(=O)COC(=O)c2ccc(C)c(S(=O)(=O)N3CCOCC3)c2)c1	none
CCN(C(=O)COC(=O)CNC(=O)c1ccc(Cl)cc1Cl)c1c(N)n(Cc2ccccc2)c(=O)[nH]c1=O	none (no result: G9a inh, BAZ2B block)
CCn1ccc2c(OCC(=O)NCc3ccc(C)cc3)cccc2c1=O	none (no result: PLK1 PBD block, PI5P4Ka inh)
CC(C)CN(C(=O)/C=C/c1nc2ccccc2s1)C1CCS(=O)(=O)C1 (configuration not stated)	G9a inh 56.2µM
CC(C)Oc1ccc(C(=O)NCc2ccco2)cc1	HP1b chromo inh inconclusive, PLK1 PBD block 26.7µM
CCOC(=O)c1ccc(N2C(=O)CC(SCC(=O)Nc3ccc(S(N)(=O)=O)cc3)C2=O)cc1 (configuration not stated)	G9a inh 31.6µM, PLK1 PBD block 29.9µM
C=C1NC(=O)c2cc(CN(C)c3ccc(C(=O)N[C@@H](CCC(=O)O)C(=O)O)s3)ccc2N1	none (no result: JMJD2A Tudor inh, HP1b chromo inh, PLK1 PBD block, PI5P4Ka inh, BAZ2B block)
O=C(CN(Cc1cccs1)C(=O)CSc1nnc(COc2ccccc2)o1)NC1CCCC1	none (no result: PI5P4Ka inh)
COc1cc(OC)cc(-c2nnc(SCC(=O)c3ccc([N+](=O)[O-])cc3)o2)c1	none (no result: PLK1 PBD block, PI5P4Ka inh)
CCC(=O)OC1=C(C(C)=O)N(Cc2ccccc2)S(=O)(=O)c2ccccc21	JMJD2A Tudor inh 50.1µM, G9a inh inconclusive (no result: PLK1 PBD block, PI5P4Ka inh)
CCN(CC)C(=O)c1sc(NC(=S)N2CCN(C(=O)C3CCCO3)CC2)c(C(=O)OC)c1C (configuration not stated)	G9a inh 50.1µM
CC1(C)CC(O)CC(C)(C)N1CC(O)COCc1ccccc1 (configuration not stated)	none
O=C1COc2ccc(C(=O)COC(=O)/C=C/c3ccc(Br)o3)cc2N1	JMJD2A Tudor inh inconclusive, G9a inh 28µM, PLK1 PBD block inconclusive, PI5P4Ka inh -80, BAZ2B block 45µM
COc1ccc(N2CCN(C(=O)c3ccc4[nH]c(C)c(C)c4c3)CC2)cc1	BAZ2B block 39.8µM
CCC(C)NC(=S)Nc1ccc(F)cc1 (configuration not stated)	G9a inh 50.1µM
CCOC(=O)c1ccc(S(=O)(=O)Nc2ccc(N3CCOCC3)cc2)cc1	G9a inh 79µM
C/C(=N\Nc1ccc(Cl)c(C(=O)O)c1)c1ccc[nH]1	JMJD2A Tudor inh inconclusive, G9a inh 25µM, PI5P4Ka inh inconclusive, BAZ2B block inconclusive
CCC(C)NC(=O)c1cc(C)no1 (configuration not stated)	HP1b chromo inh inconclusive, PLK1 PBD block 29.9µM
COc1ccc(S(=O)(=O)Nc2c(O)ccc3ccccc23)cc1OC	JMJD2A Tudor inh 79.4µM, HP1b chromo inh 70.8µM, PLK1 PBD block 29.9µM (no result: G9a inh, BAZ2B block)
COC(=O)[C@@H](NC(=O)NCc1ccco1)C(C)C	none (no result: PI5P4Ka inh)
C#CCOCCOCCOCCNc1nc(N2CCN(C(=O)[C@H]([C@@H](C)CC)n3cc([C@@H](N)CC(C)C)nn3)CC2)nc(N2CCN(C(=O)[C@H](CCCCN)n3cc([C@@H](N)CO)nn3)CC2)n1	JMJD2A Tudor inh 79.4µM, G9a inh inconclusive, BAZ2B block 79.4µM

Screens (PubChem BioAssay)
